Data on eleven compounds can be found in ChEMBL document CHEMBL3988442, “University of Dundee, Small-Polar-MMV Screening Library” (2021).

Set-up in all cases: scale not given: direction of the effect not stated beside the values
Assay [1] addresses Protein translocase subunit SecA (Escherichia coli (strain K12)) (UniProt P10408). Nature of the assay: Assay to Identify E. coli SecA ATPase Inhibitors. The assay is classed as functional. The note with it: 30 µM.
The target of assay [2] is T1, Ubiquitin-activating enzyme e1, putative (Leishmania donovani (strain BPK282A1)) (UniProt E9BSI1).
T1 sequence (whole entry): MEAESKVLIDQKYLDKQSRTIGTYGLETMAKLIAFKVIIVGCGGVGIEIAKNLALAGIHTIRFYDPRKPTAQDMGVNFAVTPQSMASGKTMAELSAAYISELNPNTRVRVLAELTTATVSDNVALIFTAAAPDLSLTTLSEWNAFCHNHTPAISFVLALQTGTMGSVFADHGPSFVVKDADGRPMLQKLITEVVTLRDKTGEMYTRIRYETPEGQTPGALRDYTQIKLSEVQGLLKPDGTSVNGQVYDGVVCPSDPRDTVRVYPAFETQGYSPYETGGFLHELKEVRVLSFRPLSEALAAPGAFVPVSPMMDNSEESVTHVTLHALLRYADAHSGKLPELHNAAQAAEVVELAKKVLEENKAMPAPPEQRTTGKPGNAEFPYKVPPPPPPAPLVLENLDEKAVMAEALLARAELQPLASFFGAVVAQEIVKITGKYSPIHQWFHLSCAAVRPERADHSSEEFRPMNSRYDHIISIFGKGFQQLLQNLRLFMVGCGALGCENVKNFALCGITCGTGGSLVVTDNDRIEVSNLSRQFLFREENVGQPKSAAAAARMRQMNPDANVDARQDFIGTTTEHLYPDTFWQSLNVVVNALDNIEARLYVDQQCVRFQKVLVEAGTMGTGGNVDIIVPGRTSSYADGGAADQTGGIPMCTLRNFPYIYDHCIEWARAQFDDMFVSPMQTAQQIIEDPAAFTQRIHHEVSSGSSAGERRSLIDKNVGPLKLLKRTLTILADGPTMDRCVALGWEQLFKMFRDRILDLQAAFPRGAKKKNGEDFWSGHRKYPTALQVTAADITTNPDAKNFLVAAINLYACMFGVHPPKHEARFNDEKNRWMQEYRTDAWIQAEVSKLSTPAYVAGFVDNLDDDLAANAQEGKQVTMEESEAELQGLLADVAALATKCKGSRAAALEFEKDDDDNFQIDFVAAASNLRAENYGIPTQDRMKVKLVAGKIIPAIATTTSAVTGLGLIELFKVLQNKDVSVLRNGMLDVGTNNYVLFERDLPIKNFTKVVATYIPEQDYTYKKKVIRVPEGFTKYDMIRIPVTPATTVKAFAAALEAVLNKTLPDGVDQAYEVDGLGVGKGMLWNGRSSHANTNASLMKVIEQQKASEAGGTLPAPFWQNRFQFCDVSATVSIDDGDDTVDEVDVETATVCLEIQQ
Kind of assay: Leishmania donovani Ubiquitin Activating Enzyme (LdE1). In kind it is functional. The note with it: 30 µM.

Assay [3] has as its target AMP-activated protein kinase, AMPK (Homo sapiens) (UniProt P54646+O43741+P54619+Q9UGJ0+Q9Y478+Q13131+Q9UGI9). Nature of the assay: AMP-dependent Kinase enzyme assay. An in vitro enzyme assay that detects ADP turnover that is directly proportional to AMPK activity. This uses naive AMPK that is activated during the assay with MK-8722. In kind it is functional. The note with it: 30 µM.

The target in assay [4] is Sialic acid-binding Ig-like lectin 9 (Homo sapiens) (UniProt Q9Y336). Kind of assay: Hs-Siglec9 ALPHAscreen SOP 20170721. The note with it: 10 µM.
For a further assay, the system named is Trypanosoma cruzi. Kind of assay: Trypanosoma cruzi phosphomannomutase and mannose-1-phosphate guanylyltransferase assay. In kind it is functional. The note with it: 10 µM.
Assay [5] deals with T2, Arginase-2, mitochondrial (Homo sapiens) (UniProt P78540).
T2 sequence (whole entry): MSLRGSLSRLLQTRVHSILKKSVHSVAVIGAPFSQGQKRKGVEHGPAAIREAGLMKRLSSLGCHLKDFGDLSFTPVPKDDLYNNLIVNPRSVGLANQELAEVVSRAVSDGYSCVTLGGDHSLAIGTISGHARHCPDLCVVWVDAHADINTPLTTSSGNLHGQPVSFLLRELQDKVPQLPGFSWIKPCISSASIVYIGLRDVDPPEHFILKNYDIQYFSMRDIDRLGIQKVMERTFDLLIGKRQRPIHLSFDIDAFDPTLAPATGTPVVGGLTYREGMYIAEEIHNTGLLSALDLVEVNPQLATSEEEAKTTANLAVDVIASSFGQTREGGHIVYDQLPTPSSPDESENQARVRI
Kind of assay: in vitro enzyme assay to detect the production of urea directly proportional to the activity of Arginase II. Also: in the data most compounds retested in dose-response had high values. In kind it is functional. The note with it: 33.3 µM.

Assay [6] concerns the target T3, Proteasome subunit beta (Trypanosoma cruzi) (UniProt O96673).
T3 sequence (whole entry): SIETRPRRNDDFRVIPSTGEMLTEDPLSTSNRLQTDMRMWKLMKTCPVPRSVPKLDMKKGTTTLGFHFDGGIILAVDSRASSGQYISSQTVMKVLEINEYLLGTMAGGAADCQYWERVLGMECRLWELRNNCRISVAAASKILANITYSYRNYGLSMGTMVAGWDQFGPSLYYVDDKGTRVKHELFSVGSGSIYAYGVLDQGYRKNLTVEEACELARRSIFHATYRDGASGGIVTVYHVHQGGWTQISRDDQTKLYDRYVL
Nature of the assay: Trypanosoma cruzi proteasome chymotrypsin-like activity (TcProtChymo) assay. Also: in the data most compounds retested in dose-response had high values. In kind it is functional. The note with it: 9.37 µM.

The species named for a further assay is Homo sapiens. Nature of the assay: To identify inhibition of the IFN signalling (Jak-Stat) pathway via expression of an eGFP reporter gene under the control of an IFN-stimulated response element (ISRE) containing MxA promoter. The assay is classed as functional. The note with it: 30 µM.
Assay [7] deals with T4, Tyrosyl-tRNA synthetase, putative (Trypanosoma cruzi (strain CL Brener)) (UniProt Q4DSP6).
T4 sequence (whole entry): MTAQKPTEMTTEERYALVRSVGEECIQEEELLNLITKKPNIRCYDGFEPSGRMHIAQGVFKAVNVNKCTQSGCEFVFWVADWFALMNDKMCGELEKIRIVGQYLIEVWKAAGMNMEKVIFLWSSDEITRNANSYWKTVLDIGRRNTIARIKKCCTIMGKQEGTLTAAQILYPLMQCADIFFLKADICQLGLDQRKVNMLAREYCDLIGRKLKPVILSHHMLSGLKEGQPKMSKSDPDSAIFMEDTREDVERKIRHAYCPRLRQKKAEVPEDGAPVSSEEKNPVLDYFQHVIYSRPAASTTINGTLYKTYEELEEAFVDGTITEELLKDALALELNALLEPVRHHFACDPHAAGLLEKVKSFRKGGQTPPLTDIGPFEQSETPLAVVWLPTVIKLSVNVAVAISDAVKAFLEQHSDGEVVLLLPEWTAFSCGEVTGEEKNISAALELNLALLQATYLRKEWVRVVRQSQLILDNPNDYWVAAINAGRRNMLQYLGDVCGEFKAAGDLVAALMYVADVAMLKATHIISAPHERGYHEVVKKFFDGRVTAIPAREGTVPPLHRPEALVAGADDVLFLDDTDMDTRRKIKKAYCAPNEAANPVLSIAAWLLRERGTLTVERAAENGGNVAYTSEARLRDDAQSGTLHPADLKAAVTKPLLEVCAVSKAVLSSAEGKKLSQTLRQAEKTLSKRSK
Nature of the assay: Trypanosoma cruzi tyrosyl tRNA synthetase (TcYRS) _High Tyrosine SOP. Also: in the data most compounds retested in dose-response had high values. The note with it: 30 µM. The assay is classed as functional.

Assay [8] has as its target T4, Tyrosyl-tRNA synthetase, putative (Trypanosoma cruzi (strain CL Brener)). Kind of assay: Trypanosoma cruzi tyrosyl tRNA synthetase (TcYRS) SOP. In kind it is functional. The note with it: 30 µM.
For assay [9], the target named is Chromo domain-containing protein 1 (Saccharomyces cerevisiae (strain ATCC 204508 / S288c) (Baker's yeast)) (UniProt P32657). Nature of the assay: ScCHD-1 Enzyme Inhibition Assay. Also: in the data most compounds retested in dose-response had high values. The assay is classed as functional. The note with it: 30 µM.

For some of these results: Potency and affinity values are given separately.

Protein translocase subunit SecA (Escherichia coli (strain K12)), sequence (P10408 whole entry): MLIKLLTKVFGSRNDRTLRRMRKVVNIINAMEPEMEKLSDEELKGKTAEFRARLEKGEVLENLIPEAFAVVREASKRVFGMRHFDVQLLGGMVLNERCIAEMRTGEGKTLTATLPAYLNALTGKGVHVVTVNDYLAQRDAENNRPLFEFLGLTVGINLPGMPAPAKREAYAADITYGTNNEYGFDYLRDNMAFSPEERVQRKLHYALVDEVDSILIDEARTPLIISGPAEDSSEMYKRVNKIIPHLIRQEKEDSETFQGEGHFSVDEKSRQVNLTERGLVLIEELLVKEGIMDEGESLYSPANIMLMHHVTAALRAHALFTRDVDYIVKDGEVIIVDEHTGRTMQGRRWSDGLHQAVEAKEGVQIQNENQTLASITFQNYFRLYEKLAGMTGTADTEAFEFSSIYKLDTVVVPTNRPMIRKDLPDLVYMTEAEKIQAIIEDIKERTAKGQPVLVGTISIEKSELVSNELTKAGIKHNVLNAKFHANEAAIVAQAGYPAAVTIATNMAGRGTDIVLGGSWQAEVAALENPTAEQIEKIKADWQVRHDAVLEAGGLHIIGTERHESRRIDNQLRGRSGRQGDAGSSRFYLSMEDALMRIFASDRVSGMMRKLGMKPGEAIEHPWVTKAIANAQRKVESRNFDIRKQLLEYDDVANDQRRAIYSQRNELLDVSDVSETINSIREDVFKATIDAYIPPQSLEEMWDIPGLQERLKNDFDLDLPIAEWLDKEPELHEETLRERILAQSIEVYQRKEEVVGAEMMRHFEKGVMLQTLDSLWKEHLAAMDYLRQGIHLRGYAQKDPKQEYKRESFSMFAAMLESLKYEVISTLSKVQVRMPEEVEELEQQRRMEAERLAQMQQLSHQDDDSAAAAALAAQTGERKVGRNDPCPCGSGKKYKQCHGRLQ
Chromo domain-containing protein 1 (Saccharomyces cerevisiae (strain ATCC 204508 / S288c) (Baker's yeast)), sequence (P32657 whole entry, the tested form may be a part): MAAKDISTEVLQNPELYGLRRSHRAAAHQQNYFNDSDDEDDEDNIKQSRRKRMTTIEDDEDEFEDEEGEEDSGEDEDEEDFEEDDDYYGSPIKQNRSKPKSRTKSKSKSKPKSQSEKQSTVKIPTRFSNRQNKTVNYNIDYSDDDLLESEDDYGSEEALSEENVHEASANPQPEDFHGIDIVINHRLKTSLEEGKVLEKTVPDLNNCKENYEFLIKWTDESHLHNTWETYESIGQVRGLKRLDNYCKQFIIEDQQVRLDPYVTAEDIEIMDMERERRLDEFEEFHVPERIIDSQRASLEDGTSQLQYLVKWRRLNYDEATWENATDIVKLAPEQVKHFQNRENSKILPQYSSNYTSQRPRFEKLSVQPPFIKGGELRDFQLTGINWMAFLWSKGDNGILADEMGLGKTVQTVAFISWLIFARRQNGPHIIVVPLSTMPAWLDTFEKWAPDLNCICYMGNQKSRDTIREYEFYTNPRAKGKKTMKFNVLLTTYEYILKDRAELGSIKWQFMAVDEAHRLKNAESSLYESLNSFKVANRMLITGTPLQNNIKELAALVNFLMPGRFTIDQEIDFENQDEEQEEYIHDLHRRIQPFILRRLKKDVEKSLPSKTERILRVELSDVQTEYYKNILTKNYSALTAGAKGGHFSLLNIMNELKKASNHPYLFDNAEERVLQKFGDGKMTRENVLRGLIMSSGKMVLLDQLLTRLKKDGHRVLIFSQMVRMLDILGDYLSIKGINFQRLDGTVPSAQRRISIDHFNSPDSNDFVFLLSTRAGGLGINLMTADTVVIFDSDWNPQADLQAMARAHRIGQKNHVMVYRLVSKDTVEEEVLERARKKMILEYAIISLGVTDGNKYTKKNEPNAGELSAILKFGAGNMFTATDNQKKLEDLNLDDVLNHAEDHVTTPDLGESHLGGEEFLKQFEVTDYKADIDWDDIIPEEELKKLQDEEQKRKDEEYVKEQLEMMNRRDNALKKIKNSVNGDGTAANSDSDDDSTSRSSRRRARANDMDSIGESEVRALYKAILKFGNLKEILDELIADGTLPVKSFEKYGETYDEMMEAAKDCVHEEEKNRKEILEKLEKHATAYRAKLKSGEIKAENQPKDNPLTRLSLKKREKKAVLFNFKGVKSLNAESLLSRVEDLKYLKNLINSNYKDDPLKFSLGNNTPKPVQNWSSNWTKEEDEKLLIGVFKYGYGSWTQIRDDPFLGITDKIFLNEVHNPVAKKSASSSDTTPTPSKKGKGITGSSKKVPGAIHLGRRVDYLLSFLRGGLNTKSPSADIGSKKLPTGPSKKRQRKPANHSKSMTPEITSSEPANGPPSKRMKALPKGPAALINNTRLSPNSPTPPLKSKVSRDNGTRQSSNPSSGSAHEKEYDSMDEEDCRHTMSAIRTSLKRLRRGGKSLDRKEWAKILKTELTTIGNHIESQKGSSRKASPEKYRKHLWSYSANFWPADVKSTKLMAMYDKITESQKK
Sialic acid-binding Ig-like lectin 9 (Homo sapiens), sequence (Q9Y336 whole entry): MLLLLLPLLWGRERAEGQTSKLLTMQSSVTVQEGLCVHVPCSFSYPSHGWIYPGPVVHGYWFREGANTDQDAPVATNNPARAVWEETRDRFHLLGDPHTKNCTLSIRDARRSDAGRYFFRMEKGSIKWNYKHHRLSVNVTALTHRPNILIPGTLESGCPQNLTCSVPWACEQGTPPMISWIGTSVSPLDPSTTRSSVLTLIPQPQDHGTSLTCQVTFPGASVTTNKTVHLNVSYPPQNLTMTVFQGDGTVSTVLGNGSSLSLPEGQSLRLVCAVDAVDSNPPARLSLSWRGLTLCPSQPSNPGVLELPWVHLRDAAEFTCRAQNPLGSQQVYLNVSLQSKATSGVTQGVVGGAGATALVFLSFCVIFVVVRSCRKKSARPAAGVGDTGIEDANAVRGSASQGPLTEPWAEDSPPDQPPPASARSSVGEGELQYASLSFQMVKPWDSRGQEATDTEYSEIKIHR

Turning to `CSCC(C)(O)CNC(=O)c1ccc(Br)cc1F` (stereo unspecified), the Percent Effect in [1] is -7.07%; in assay [2], 2.7%; in [3], -0.438%; in assay [4], 0.101%; in the assay on Trypanosoma cruzi, 2.25%; in [5] it was 3.23%. Also, the Percent Effect in assay [6] was 2.15%; in the assay filed under Homo sapiens it was -2.21%; in assay [7], 3.23%; in [8], 6.17%; in assay [9], -3.6%.
Regarding `COc1ccc(OCC(=O)NS(=O)(=O)c2cc(F)ccc2F)cc1`, the Percent Effect in assay [1] is -8%; in assay [2], 0%; in assay [3] it was 5.69%; in assay [4] it was -4.95%; with Trypanosoma cruzi it was -3.28%; in assay [5], -3.33%. In addition, the Percent Effect in assay [6] is 5.34%; in the assay listed under Homo sapiens, 22.6%; in [7], -3.7%; in assay [8], -4.88%; in assay [9], -2.11%.
Take `O=C(CC1CCCO1)NCc1ccccc1Cn1cncn1` (stereo unspecified): the Percent Effect in assay [1] was -2.25%; in assay [2], 15.8%; in [3], -5.58%; in assay [4], -5.97%; with Trypanosoma cruzi, -7.75%; in assay [5], 4.32%. Further, the Percent Effect in assay [6] is 9.39%; in the assay filed under Homo sapiens, 3.32%; in assay [7], 4.43%; in assay [8] it was 23.5%; in [9] it was -2.47%.
In the case of `CCCOc1ccc(CNC2CCCc3c2cnn3CC)cc1OC` (stereo unspecified), the Percent Effect was -6.15% in [1]; 15.2% in [2]; -7.05% in assay [3]; 11% in assay [4]; 6.33% with Trypanosoma cruzi; -3.04% in [5]. The Percent Effect in assay [6] was 5.98%; in the assay filed under Homo sapiens, 2.78%; in [7], 9.36%; in assay [8], 21.5%; in assay [9], -12.2%.
As for `Cc1cccc(CNC2CCCc3c2cnn3C)c1` (stereo unspecified), the Percent Effect in assay [1] is 2.29%; in assay [2] it was -5.41%; in [3], -6.19%; in [4], 5.27%; in the assay with Trypanosoma cruzi, 5.38%; in assay [5] it was 0%. Besides, the Percent Effect in assay [6] was 3.6%; in the assay listed under Homo sapiens, -2.08%; in assay [7], 0.493%; in assay [8], 6.17%; in assay [9] it was -2%.
For `NC(=O)CN1CCCN(C(=O)c2ccn(-c3ccccc3)n2)CC1`, the Percent Effect is 0.801% in assay [1]; 9.72% in [2]; -1.01% in assay [3]; 12.3% in [4]; 1.26% in the assay on Trypanosoma cruzi; 9.71% in assay [5]. For the same compound, the Percent Effect was 11.9% in assay [6]; 13.7% in the assay filed under Homo sapiens; 5.26% in assay [7]; 7.69% in assay [8]; -4.05% in [9].
Take `COCC1CC2(CCN(C(=O)c3cccc(C)c3)CC2)CO1` (stereo unspecified): the Percent Effect in [1] is -0.162%; in assay [2], 5.2%; in [3] it was 3.05%; in assay [4] it was 6.28%; with Trypanosoma cruzi, -1.68%; in assay [5] it was -1.94%. Also, the Percent Effect in assay [6] was 1.74%; in the assay filed under Homo sapiens, -8.87%; in assay [7], -3.17%; in [8] it was -3.85%; in [9], -5.05%.
As for `Cc1ccc(CS(=O)(=O)N2CC[C@H]3[C@H]2CCN3C)cc1`, the Percent Effect is 1.22% in assay [1]; 13.7% in [2]; -1.19% in assay [3]; 9.36% in assay [4]; 6.35% in the assay with Trypanosoma cruzi; -0.399% in assay [5]. The Percent Effect in assay [6] is 14.5%; in the assay listed under Homo sapiens, -5.72%; in assay [7], 6.25%; in assay [8], 16.1%; in assay [9], -5.83%.
`Cc1nc(C)n(CC2CCCN(CCc3ccncc3)C2)n1` (stereo unspecified): the Percent Effect is -3.33% in [1]; 16.4% in assay [2]; 0.226% in [3]; 18.2% in assay [4]; 2.35% with Trypanosoma cruzi; 1.36% in [5]. Also, the Percent Effect in [6] was 15.6%; in the assay filed under Homo sapiens it was -0.0927%; in assay [7], 7.53%; in assay [8], 17.5%; in [9] it was -9.61%.
As for `CCN(CC)CCNC(=O)c1cnc(C(C)(C)C)s1`, the Percent Effect in [1] was -3.73%; in assay [2] it was 0%; in assay [3] it was 2.58%; in [4], -11.2%; in the assay on Trypanosoma cruzi, -3.64%; in assay [5] it was 2.88%. Further, the Percent Effect in assay [6] is 8.21%; in the assay listed under Homo sapiens, 0.408%; in assay [7], 0.493%; in [8], -6.17%; in [9], -0.603%.
As to `CC(C)Nc1nc2c(cc1C(=O)N(C)C)CCNCC2`, the Percent Effect in assay [1] was -4.01%; in assay [2] it was 16%; in assay [3] it was 4.22%; in assay [4] it was 9.77%; in the assay on Trypanosoma cruzi it was -0.772%; in assay [5], -24.6%. Also, the Percent Effect in assay [6] is 5.47%; in the assay filed under Homo sapiens it was -7.58%; in [7], 0%; in assay [8] it was -7.5%; in assay [9], -4.61%.
